Records with an inconclusive call do not appear. The source made the active and inactive calls. How the source made its calls: active means hit-call score of the fitted dose curve at least 0.9, where 1 is the maximum; inconclusive means response in the unintended direction; inactive means score below 0.9.
Key:
[1] = target: Cellular tumor antigen p53 (Homo sapiens) (UniProt P04637); assay: TOX21_p53_BLA_p2_ratio: Tox21 HCT-116 p53 Agonism Beta-lactamase Assay, Ratio, Phase 2 (AID 2283592)
Procedure, shortened: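 HCT116 cells carrying a p53-responsive beta-lactamase reporter were plated, incubated 5 h at 37C, then dosed with compounds in DMSO (217-fold dilution) for 16 h. CCF4-AM substrate was added for 2 h at room temperature; the 460/530 nm emission ratio gave gain-of-signal activity relative to DMSO.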

[2] = TOX21_p53_BLA_p3_viability: Viability Assessment in the Tox21 HCT-116 p53 Agonism Beta-lactamase Assay, Phase 3 (AID 2283593);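 further: cells exposed to compound for 16 h before reading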
Procedure, shortened: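 HCT116 cells, 4000/well, dosed 5 h after plating by pin transfer (217-fold dilution from DMSO stock) and incubated 16 h at 37C, 5% CO2. Viability read as ATP luminescence with CellTiter-Glo after 30 min at room temperature.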

[3] = TOX21_p53_BLA_p4_viability: Viability Assessment in the Tox21 HCT-116 p53 Agonism Beta-lactamase Assay, Phase 4 (AID 2283597);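 further: hits lower the luminescence signal meaning cytotoxicity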
Procedure, shortened: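 HCT116 p53-bla cells (4000/well) rested 5 h at 37C, then received compounds in DMSO (217-fold dilution) for 16 h at 37C, 5% CO2. CellTiter-Glo was added after the CCF4-AM read, and luminescence was read after 30 min at room temperature.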

[4] = target: Cellular tumor antigen p53 (Homo sapiens) (UniProt P04637); assay: TOX21_p53_BLA_p5_ratio: Tox21 HCT-116 p53 Agonism Beta-lactamase Assay, Ratio, Phase 5 (AID 2283599)
Procedure, shortened: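 HCT-116 p53-bla cells (4000/well) plated 5 h, dosed with compound (217-fold DMSO dilution) for 16 h at 37 C; CCF4-AM substrate 2 h at room temperature. Activity is the 460/530 nm emission ratio (405 nm excitation), fitted in gain-of-signal direction versus DMSO.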

[5] = TOX21_p53_BLA_p5_viability: Viability Assessment in the Tox21 HCT-116 p53 Agonism Beta-lactamase Assay, Phase 5 (AID 2283600)
Procedure, shortened: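 Cells were plated at 4000/well, rested 5 h at 37C, then given compounds in DMSO (217-fold dilution) for 16 h at 37C, 5% CO2. Following the CCF4-AM beta-lactamase read, CellTiter-Glo was added and luminescence was read after 30 min at room temperature.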

[6] = target: Cellular tumor antigen p53 (Homo sapiens) (UniProt P04637); assay: TOX21_p53_BLA_p4_ratio: Tox21 HCT-116 p53 Agonism Beta-lactamase Assay, Ratio, Phase 4 (AID 2283601)
Procedure, shortened: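 HCT-116 p53 beta-lactamase reporter cells (4000/well) preincubated 5 h, then compound (217-fold dilution of DMSO stock) for 16 h at 37C. CCF4-AM substrate added 2 h at room temperature; 460/530 nm emission ratio fitted upward versus DMSO.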

[7] = target: Cellular tumor antigen p53 (Homo sapiens) (UniProt P04637); assay: TOX21_p53_BLA_p3_ratio: Tox21 HCT-116 p53 Agonism Beta-lactamase Assay, Ratio, Phase 3 (AID 2283596)
Procedure, shortened: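 HCT116 p53-bla cells (4000/well) given compound in DMSO (217-fold dilution) after 5 h, incubated 16 h at 37C. CCF4-AM substrate 2 h at room temperature; 460/530 nm emission ratio, gain fitted against DMSO.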

Measured: outcome

Sequence of Cellular tumor antigen p53 (Homo sapiens) (P04637 whole entry, looked up): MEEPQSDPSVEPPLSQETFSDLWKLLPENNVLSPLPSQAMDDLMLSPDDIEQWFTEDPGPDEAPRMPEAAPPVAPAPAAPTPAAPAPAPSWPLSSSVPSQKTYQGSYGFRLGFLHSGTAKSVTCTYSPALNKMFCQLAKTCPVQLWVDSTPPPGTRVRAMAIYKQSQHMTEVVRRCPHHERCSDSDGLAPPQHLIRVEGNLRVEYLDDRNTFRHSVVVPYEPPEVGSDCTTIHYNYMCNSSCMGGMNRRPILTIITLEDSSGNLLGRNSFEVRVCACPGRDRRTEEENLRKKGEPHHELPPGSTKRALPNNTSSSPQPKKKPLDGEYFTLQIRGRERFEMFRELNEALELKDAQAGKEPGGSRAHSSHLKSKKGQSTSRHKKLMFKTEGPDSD

Oc1ccc(Cl)c2c1CCC2
not listed: [7]
inactive: all other assays above

CCSc1ccc2c(c1)N(CCCN1CCN(C)CC1)c1ccccc1S2
not listed: [7]
inactive: all other assays above

CCCCCCCCCCCCCCCCCCCl
not listed: [7]
inactive: all other assays above

N#CC1(O)CCCCC1
inactive: [1] | [2] | [7] | [6]

CC(=O)N[C@@H](CCC(N)=O)C(=O)O
not listed: [6] | [7]
inactive: all other assays above

CN(C(=O)c1c(O)c2ccccc2n(C)c1=O)c1ccccc1
not listed: [7]
inactive: all other assays above

CC=C(C)C(=O)OCCC(C)CCC=C(C)C (centres undefined)
inactive: [1] | [2] | [3]

CCNC(=O)C(C)OC(=O)Nc1ccccc1 (centres undefined)
inactive: [1] | [2] | [3]

C=C(C)CC(C)(C)C
not listed: [7]
inactive: all other assays above

OC(CCN1CCCCC1)(c1ccccc1)c1ccccc1
not listed: [7]
inactive: all other assays above

CCCCCCCCCCCCCCCCN
not listed: [7]
inactive: all other assays above

CN(C)C(=O)CNC(=O)Cc1ccccc1
not listed: [5] | [7]
inactive: all other assays above

CC(C)CCCC(C)N (centres undefined)
not listed: [7]
inactive: all other assays above

CC1=CC(=O)CC(C)(C)C1(O)/C=C/C(C)=C\C(=O)O (centres undefined)
not listed: [7]
inactive: all other assays above

Source: PubChem BioAssay (EPA / NIEHS)
